Source: PubChem BioAssay AID1159580 (chemical genetic matrix, 2015)
Where “and” joins values, the source holds several entries; their conditions need not be identical. Equal entries are not always repeated. Hit rate of the full screen: of about 5,500 compounds, about 2,000 (36%) were called active. Roughly 18% stayed inconclusive and do not appear here. Cut-off read from the data, not from the text of the source: active = normalized growth mostly below about 0.91 (no sharp cut-off); inconclusive = no clear call, values can overlap the other calls; inactive = mostly above about 0.92. The list shows a part of the results.

Assay: chemical genetic growth profiling, strain panel (AID 1159580);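 note: tested at 20 µM; growth read once vehicle control cultures reached saturation at 30 °C; 1 = growth at the plate median or of vehicle wells; lower values mean less growth of the strain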
Details: S. cerevisiae deletion strains, growth OD

Measured: normalized growth

CC(C)Nc1nc(Cl)nc(NC(C)C)n1
inactive: locus YAL013W, strain DEP1, stronger effect = lower value 1.01 | locus YAL021C, strain ccr4, stronger effect = lower value 1 | locus YAL026C, strain drs2, stronger effect = lower value 0.996 | locus YAL030W, strain snc1, stronger effect = lower value 0.998 | locus YBL061C, strain skt5, stronger effect = lower value 0.996 | locus YBR009C, strain hhf1, stronger effect = lower value 1 | locus YBR021W, strain FUR4, stronger effect = lower value 1.01 | locus YBR023C, strain chs3, stronger effect = lower value 0.992 | locus YBR171W, strain sec66, stronger effect = lower value 0.995 | locus YBR229C, strain ROT2, stronger effect = lower value 0.993 | locus YBR231C, strain swc5, stronger effect = lower value 0.996 | locus YBR279W, strain paf1, stronger effect = lower value 0.994 | locus YCL011C, strain gbp2, stronger effect = lower value 0.992 | locus YCL016C, strain dcc1, stronger effect = lower value 1 | locus YCL029C, strain bik1, stronger effect = lower value 1.01 | locus YCL061C, strain MRC1, stronger effect = lower value 0.987 | locus YCL069W, strain vba3, stronger effect = lower value 1.01 | locus YCR088W, strain abp1, stronger effect = lower value 0.992 | locus YDL005C, strain med2, stronger effect = lower value 0.998 | locus YDL035C, strain GPR1, stronger effect = lower value 1.01 | locus YDL040C, strain nat1, stronger effect = lower value 0.999 | locus YDL074C, strain BRE1, stronger effect = lower value 1.01 | locus YDL101C, strain DUN1, stronger effect = lower value 1.01 | locus YDL134C, strain PPH21, stronger effect = lower value 1.01 | locus YDL185W, strain tfp1, stronger effect = lower value 1.01 | locus YDL192W, strain arf1, stronger effect = lower value 1 | locus YDR001C, strain nth1, stronger effect = lower value 1 | locus YDR069C, strain doa4, stronger effect = lower value 1.01 | locus YDR101C, strain arx1, stronger effect = lower value 0.996 | locus YDR137W, strain rgp1, stronger effect = lower value 0.953 | locus YDR150W, strain NUM1, stronger effect = lower value 1 | locus YDR159W, strain sac3, stronger effect = lower value 1.03 | locus YDR162C, strain NBP2, stronger effect = lower value 1.01 | locus YDR195W, strain ref2 0.969 | locus YDR297W, strain sur2, stronger effect = lower value 1 | locus YDR318W, strain mcm21, stronger effect = lower value 1.02 | locus YDR334W, strain swr1, stronger effect = lower value 0.995 | locus YDR335W, strain msn5, stronger effect = lower value 1 | locus YDR388W, stronger effect = lower value 1.01 | locus YDR392W, strain spt3, stronger effect = lower value 0.996 | locus YDR502C, strain sam2, stronger effect = lower value 1.01 | locus YEL003W, strain gim4, stronger effect = lower value 1 | locus YEL037C, strain rad23, stronger effect = lower value 1.01 | locus YEL061C, strain CIN8 (second series), stronger effect = lower value 1 | locus YEL061C, strain CIN8, stronger effect = lower value 1.01 | locus YER015W, strain faa2, stronger effect = lower value 1 | locus YER016W, strain bim1, stronger effect = lower value 1 | locus YER110C, stronger effect = lower value 1.01 | locus YER111C, strain swi4, stronger effect = lower value 0.994 | locus YER155C, strain BEM2 (second series), stronger effect = lower value 0.992 | locus YER155C, strain BEM2, stronger effect = lower value 1.01 | locus YER167W, strain BCK2, stronger effect = lower value 1.01 | locus YFR010W, strain ubp6, stronger effect = lower value 1.01 | locus YGL078C, strain dbp3, stronger effect = lower value 1.02 | locus YGL086W, strain mad1, stronger effect = lower value 1.01 | locus YGL167C, strain pmr1, stronger effect = lower value 0.998 | locus YGL173C, strain kem1, stronger effect = lower value 0.996 | locus YGL227W, strain vid30, stronger effect = lower value 0.988 | locus YGL240W, strain doc1, stronger effect = lower value 0.99 | locus YGL248W, strain PDE1, stronger effect = lower value 1.01 | locus YGL253W, strain hxk2, stronger effect = lower value 0.999 | locus YGR078C, strain PAC10, stronger effect = lower value 0.997 | locus YGR135W, strain pre9, stronger effect = lower value 0.997 | locus YGR229C, strain SMI1, stronger effect = lower value 1 | locus YGR252W, strain gcn5, stronger effect = lower value 0.983 | locus YHR013C, strain ard1, stronger effect = lower value 1 | locus YHR027C, strain rpn1, stronger effect = lower value 0.994 | locus YHR030C, strain SLT2, stronger effect = lower value 0.979 | locus YHR079C, strain IRE1 (second series), stronger effect = lower value 1.02 | locus YHR079C, strain IRE1, stronger effect = lower value 0.978 | locus YHR094C, strain hxt1, stronger effect = lower value 1.01 | locus YHR129C, strain ARP1, stronger effect = lower value 1.01 | locus YHR142W, strain chs7, stronger effect = lower value 0.995 | locus YHR200W, strain rpn10, stronger effect = lower value 1.01 | locus YIL066C, strain RNR3, stronger effect = lower value 1.02 | locus YIL073C, strain SPO22, stronger effect = lower value 1.07 | locus YIL125W, strain kgd1, stronger effect = lower value 1 | locus YIR030C, strain dcg1, stronger effect = lower value 1.02 | locus YJL092W, strain hpr5, stronger effect = lower value 0.995 | locus YJL095W, strain BCK1 (second series), stronger effect = lower value 1 | locus YJL095W, strain BCK1, stronger effect = lower value 0.987 and 0.984 | locus YJL115W, strain asf1, stronger effect = lower value 0.986 | locus YJL129C, strain trk1, stronger effect = lower value 0.997 | locus YJL134W, strain LCB3, stronger effect = lower value 0.993 | locus YJL154C, strain vps35, stronger effect = lower value 1 | locus YJL164C, strain tpk1, stronger effect = lower value 1.01 | locus YJL166W, strain qcr8, stronger effect = lower value 1 | locus YJL168C, strain set2, stronger effect = lower value 1.01 | locus YJL187C, strain SWE1 (second series), stronger effect = lower value 1.01 | locus YJL187C, strain SWE1, stronger effect = lower value 1.01 | locus YJR043C, strain POL32, stronger effect = lower value 1.01 | locus YJR066W, strain TOR1, stronger effect = lower value 0.928
